Source: PubChem
GLP1R inv ag: qHTS of GLP-1 Receptor Inverse Agonists (Inhibition Mode); Potency, µM (doses to about 38.3 µM), without a hit: top-dose activity change, negative = inhibition, hits mostly inhibitors; Glucagon-like peptide 1 receptor (Homo sapiens), P43220; AID 624417, 2012; HEK293 GLP-1R CRE-luciferase, luminescence, 24 h; GLP-1R form is constitutively active; 1.6% of 410,000 active; also: % is scaled to controls: 0 for no effect and ±100 for the full control effect; nearly all actives have a fitted effect of over 55% in size
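qHTS in 1536-well format: reporter HEK293 cells expressing constitutive GLP-1R activity in DMEM + 10% Nu serum, 24 hr with compounds at 37 deg C, luminescence read after 12 min with detection reagent.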
GLP-1R agonist: qHTS of GLP-1 Receptor Agonists. Potency, µM (titrated, usually from 45.6 µM), inactives show at the highest dose activation, most hits filed as activators. HEK293 GLP-1R CRE-luciferase, luminescence, 4-6 h; cells express a hypersensitive GLP-1R form. AID 624172, 2012. Glucagon-like peptide 1 receptor (Homo sapiens), P43220. 0.007% of 380,000 active; also: % of control where 0% means no effect
PTHR1 agonist: qHTS for PTHR1 Agonists: Primary Screen; Parathyroid hormone/parathyroid hormone-related peptide receptor (Homo sapiens), Q03431; HEK293 GP2 PTHR1 cells, GloSensor cAMP luminescence, 1 h; Potency, µM (doses to about 115 µM), for inactives: at the top dose activation, hits mostly activators; 0.075% of 410,000 active; AID 743266, 2014; also: nearly all actives have a fitted effect of over 55% in size
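HEK-293-derived GP2 cells expressing PTHR1 and a GloSensor cAMP reporter, 3,000/well, plated overnight, given luciferin plus IBMX (each 0.5 mM as added) for 1 h at 37 °C, then compound for 1 h at 37 °C. Luminescence was read after 15 min at room temperature.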
GLS inh: qHTS for Inhibitors of Glutaminase (GLS); Glutaminase kidney isoform, mitochondrial (Homo sapiens), O94925; Potency, µM (highest dose often 45.5 µM), inactives show at the top dose activity change, negative = inhibition, most hits filed as inhibitors; GLS enzymatic activity, qHTS titration; 0.21% of 410,000 active; AID 624170, 2012; also: % is scaled to controls: 0 for no effect and ±100 for the full control effect
Target sequence (O94925 whole entry, looked up, canonical isoform): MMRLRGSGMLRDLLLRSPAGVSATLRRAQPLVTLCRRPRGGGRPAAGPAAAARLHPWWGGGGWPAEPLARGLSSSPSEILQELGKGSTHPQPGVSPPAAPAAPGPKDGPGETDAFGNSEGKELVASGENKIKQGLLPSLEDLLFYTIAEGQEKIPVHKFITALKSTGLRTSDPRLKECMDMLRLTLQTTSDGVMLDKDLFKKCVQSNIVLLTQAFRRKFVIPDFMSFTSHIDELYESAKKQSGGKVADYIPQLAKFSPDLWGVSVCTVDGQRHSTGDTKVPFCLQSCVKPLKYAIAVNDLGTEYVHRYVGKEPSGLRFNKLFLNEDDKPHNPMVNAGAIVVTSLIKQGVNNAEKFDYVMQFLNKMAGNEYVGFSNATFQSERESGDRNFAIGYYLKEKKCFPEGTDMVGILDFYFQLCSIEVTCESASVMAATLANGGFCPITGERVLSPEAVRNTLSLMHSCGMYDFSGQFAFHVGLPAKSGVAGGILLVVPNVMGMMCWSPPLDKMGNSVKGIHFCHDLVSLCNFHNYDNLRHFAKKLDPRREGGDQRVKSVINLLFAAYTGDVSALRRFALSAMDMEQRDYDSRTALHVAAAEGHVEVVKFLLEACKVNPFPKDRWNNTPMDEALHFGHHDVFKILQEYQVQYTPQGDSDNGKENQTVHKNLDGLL
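Assay buffer: 45 mM KH2PO4 pH 8.2, 0.02% Tween-20. hKGA acts on L-glutamine (1 mM solution added); product glutamate is reported by an oxidase/peroxidase Amplex Red coupling, with fluorescence taken at baseline and 30 min.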
12-LOX inh: Primary qHTS assay for inhibitors of human arachidonate 12S-lipoxygenase (ALOX12): Round 2 | 1.1% of 580,000 active | AID 1671190, 2021 | purified 12hLO, xylenol orange hydroperoxide absorbance | Potency, µM (series often up to 108 µM), without a hit: at the top dose activity change, negative = inhibition, most hits filed as inhibitors; also: % is scaled to controls: 0 for no effect and ±100 for the full control effect
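Purified human 12hLO (150 nM final) in 25 mM Hepes, 0.01% Triton X-100, pH 7.0 was preincubated 15 min at room temperature with compound. Then 40 uM arachidonic acid was added, 30 min. Hydroperoxide was read by Fe-XO absorbance ratio 573/405 nm.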
GRP78 ERSR act: qHTS for Inducers of the Endoplasmic Reticulum Stress Response (ERSR) in Human Glioma: qHTS; 0.02% of 420,000 active; Potency, µM, for inactives: at the highest dose activation, actives largely listed as activators; U87-MG GRP78 promoter luciferase reporter, 16 h; also: series mostly up to about 76 µM; % of control where 0% means no effect; nearly all actives have a fitted effect of over 35% in size
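Stably transfected U87-MG human glioma cells carrying a GRP78-based luminescent sensor were seeded at 1000 cells/well, pin-dosed with compounds and incubated 16 h. Luciferase reagent was then added, and end-point luminescence was read after 10 min at room temperature.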
* = called active by the depositor; i = inactive; ? = inconclusive; . = no result shown; [ ] = another dose, or the depositor's remark. This is a sample that favours compounds with a hit; in the whole collection about 2.3% have one here. Calls follow the shape of the dose curve; as a rule, active = well fitted curve in the direction sought with a large enough effect; inconclusive = small, poorly fitted or top-dose-only effect, or another doubt; inactive = no such curve, though single readings can be large; an effect the other way counts as inactive or inconclusive. Potency is read from the fitted curve at half-maximal effect.

SMILES	GLP1R inv ag	GLP-1R agonist	PTHR1 agonist	GLS inh	12-LOX inh	GRP78 ERSR act
COCCCNCc1ccco1	.	.	.	.	46.8%	.
COc1ccc2cnn(CC(=O)NC3CCCc4c3[nH]c3ccccc43)c(=O)c2c1OC (configuration not stated)	.	.	.	.	39.8µM*	.
Cc1ccc(NC(=O)CN(C)C(=O)c2cccc(-n3cccc3)c2)cc1	?	-21.6%	-32.3%	?	35.5µM*	-2.2%
CN(C)CCCn1c(=O)n(Cc2ccco2)c(=O)c2c3c(sc21)CCCCC3	4.47µM*	16.3%	i	-20.7%	8.1%	-3.7%
COc1ccccc1C(C[N+](=O)[O-])c1c(N)n(C)c(=O)n(C)c1=O (configuration not stated)	2.82µM*	-10.9%	-33.4%	0.0%	?	-15.8%
CN(C)c1ccc(CNc2ncc(Br)cc2Br)cc1	?	2.0%	-71.7%[57.5 µM]	0.5%	0.7%	-0.7%
O=C(NCCc1ccc(F)cc1)Nc1ccc([N+](=O)[O-])cc1	3.98µM*	-3.5%	-33.8%	-2.5%	59.6%	5.0%
Cn1c(SCC(=O)N2CCc3ccccc32)nnc1-c1cccc(F)c1	.	.	.	.	5.5%	.
O=C(N/N=C/c1cccc(C(F)(F)F)c1)c1cccs1	.	.	.	.	-8.9%	.
CCCCn1c(CNC(=O)C23CC4CC(CC(C4)C2)C3)nnc1SC(C)CC (configuration not stated)	3.55µM*	2.4%	i	5.0%	?	-0.1%
N#C/C(=C/c1ccc(N2CCCCC2)o1)c1cccc(F)c1	0.0%	-13.8%	-10.3%[57.5 µM]	-0.2%	10µM*	?
COC(=O)c1ccc(CNC(=O)C(C)Cl)cc1 (configuration not stated)	.	.	.	.	-19.8%	.
COc1cccc(C(CNC(=O)C2CCN(S(=O)(=O)c3ccc4ccccc4c3)CC2)N(C)C)c1 (configuration not stated)	.	.	.	.	7.9%	.
O=C(/C=C/c1ccc(O)c(O)c1)c1ccccc1O	16.4%	12.3%	-11.6%	5.62µM*	7.08µM*	?
CN(C)C(=O)c1ccc(-c2nccc(-n3ccnc3)n2)cc1	.	.	.	.	22.4µM*	-5.4%
CCCCc1ccc(-c2ccc(C#N)cc2)nc1	.	.	.	.	-49.9%	.
CCc1ccc([C@@H]2CC=C(C(=O)O)[C@H](c3ccc(C(C)(C)C)cc3)N2S(=O)(=O)c2ccc(C)cc2)cc1	12.6µM*	-4.6%	-19.8%	30.6%	-68.6%	8.6%
CCOC(=O)c1sc(Nc2ccccc2C)nc1C	.	.	.	.	39.4%	.
COc1cccc(/C=C(/C(=O)c2ccccc2)c2nc3ccccc3s2)c1	.	.	.	.	-31.7%	.
COc1cccc(C(=O)NC(=S)Nc2ccccc2N2CCCC2)c1	5.01µM*	25.0%	-15.4%	24.7%	?	5.1%
Cc1sc(NC(=O)c2ccco2)c(C(c2ccccc2)N2CCC(C)CC2)c1C (configuration not stated)	6.31µM*	-0.2%	-14.7%	5.7%	7.2%	1.6%
COc1cccc(-n2cnnc2SC(C)C(=O)Nc2cccc(C(C)=O)c2)c1 (configuration not stated)	.	.	.	.	7.6%	.
Cn1c(=O)c2c(nc(NCC3CCCO3)n2C)n(C)c1=O (configuration not stated)	0.0%	-0.1%	-9.3%[57.5 µM]	11.4%	-3.3%	-4.9%
CS(=O)(=O)c1ncc(Cl)c(C(=O)N(Cc2ccc(Cl)cc2)Cc2ccco2)n1	8.91µM*	.	-3.5%	3.8%	-26.2%	-11.6%
N#Cc1ncn(Cc2nnc(-c3ccccc3)o2)n1	.	.	.	.	2.2%	.
SMILES	GLP1R inv ag	GLP-1R agonist	PTHR1 agonist	GLS inh	12-LOX inh	GRP78 ERSR act
CCOc1ccc(-c2cc(C(=O)Nc3ccc(C)c(NS(C)(=O)=O)c3)[nH]n2)c(C)c1	7.08µM*	-2.6%	-92.3%	-1.4%	-69.8%	-6.6%
Cc1ccc(C2Cn3cnc(C(=O)N4CCC(C(=O)NC(C)c5ccccc5)CC4)c3CO2)cc1 (configuration not stated)	.	.	.	.	11.2%	.
CCN(CC(=O)Nc1ccc(OC)cc1)C(=O)c1ccc2ccccc2c1	?	0.5%	10.2%	1.1%	?	-0.4%
CCCCCCCCN1C(=O)[C@H](CC(=O)NCc2cccs2)C[C@@]2(C(=O)OC)CCCCC=C12	?	-3.5%	-14.9%	-20.3%	1.8%	.
COc1nc(N(C)C)nc(-n2cnc(SCc3ccccc3)n2)n1	.	.	.	.	-23.2%	.
O=C(Cn1ccc2ccc(Cl)cc21)Nc1ccc2[nH]ccc2c1	.	.	.	.	-1.4%	.
O=C(Nc1ccc(OC(F)(F)F)cc1)c1cc(-c2ccc[nH]2)n[nH]1	.	.	.	.	15.8µM*	.
CCCCC(O)(c1ccc(CC)cc1)C(CN1CCOCC1)c1ccccc1 (configuration not stated)	?	4.5%	-18.5%	-7.7%	?	9.6%
FC(F)(F)c1ccccc1-c1nc(Nc2ccncc2)c2ccccc2n1	.	.	.	.	?	-5.0%
c1cncc(-c2cncnc2NCc2cccs2)c1	.	.	.	.	7.94µM*	-2.3%
Cc1ccsc1/C=C/C1=Cc2c(sc(N)c2C#N)C(C)(C)C1	.	.	.	.	17.8µM*	.
COc1ccc(-c2ccc3c(c2)C2CC3CCN2)cc1 (configuration not stated)	?	3.8%	-1.2%	15.8µM*	?	0.4%
CCN1CCN(c2cc(C(=O)O)c3cc(NC(=O)C(C)C)ccc3n2)CC1	.	.	.	.	15.8µM*	.
CCO[C@H]1OC(C(=O)NCc2nc3ccccc3[nH]2)=C[C@@H](C)[C@@H]1CCCO	-5.6%	-1.4%	i	12.7%	8.0%	-1.8%
COc1ccc(C2N(c3ccc(Cl)cc3)N=C(C(C)=O)N(C)N2C(C)=O)cc1 (configuration not stated)	10µM*	8.8%	i	-6.1%	-58.7%	-0.5%
Cc1ccccc1-n1sc2cc(F)ccc2c1=O	?	4.2%	-29.3%	?	?	-11.7%
CC(C)(C)c1ccc(C(=O)OCCN2CCCCC2)cc1	?	18.0%	i	0.6%	4.8%	-3.8%
CCN1/C(=C/c2ccc3cccc(C)c3[n+]2CC)Sc2ccccc21	?	-18.2%	-8.7%[57.5 µM]	8.6%	7.94µM*	-9.1%
CCOC(=O)c1cc(-c2csc(-c3cccc(Cl)c3)n2)on1	11.7%	-25.5%	?	-2.7%	?	2.0%
Cc1c(C)c2ccc(OCC(=O)Nc3ccccn3)c(C)c2oc1=O	10µM*	-4.9%	-26.9%	4.6%	-10.4%	-16.0%
COc1cccc(CCC(=O)N2CCC3(CC2)NC(=O)N(c2cccc(F)c2)N3)c1	.	.	.	.	5.62µM*	.
